Measurements: PubChem BioAssay
Activity calls are given as the source filed them.

Tests used:
[1] = binders of probe aFSTL3 on microarray, primary screen, stem cell growth factor project, biochemical, small-molecule microarray, fluorescence 635/667 (AID 1064); details: higher = more signal;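 note: measures binding of the biotinylated anti-FSTL3 antibody to printed compounds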
[2] = binders from COS7 lysate, DM2A8 probe, primary screen, torsin A project, cell lysate, small-molecule microarray, fluorescence 635/667 (AID 1065); details: higher = more signal, COS7 lysate expressing mutant human TOR1A
[3] = binders of probe aFGF2 on microarray, primary screen, stem cell growth factor project, biochemical, small-molecule microarray, fluorescence 635/667 (AID 1067); details: higher = more signal;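 note: measures binding of biotinylated aFGF2 protein to printed compounds on slides; z-score merges feature fluorescence and signal-to-noise across triplicate slides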
[4] = binders of probe aFGF10 on microarray, primary screen, stem cell growth factor project, biochemical, small-molecule microarray, fluorescence 635/667 (AID 1071); details: higher = more signal;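 note: score merges 667 nm spot intensity and signal to noise from triplicate slides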
[5] = target: Neurogenic locus notch homolog protein 2 (Homo sapiens) (UniProt Q04721); test: Notch2 binders on small-molecule microarrays, primary screen, biochemical, small-molecule microarray, 635 nm fluorescence, stem cell growth factors (AID 1073); details: Notch2 binding, higher = more signal
[6] = target: Pro-neuregulin-1, membrane-bound isoform (Homo sapiens) (UniProt Q02297); test: NRG1 binders on small-molecule microarrays, primary screen, psychiatric disease protein project, biochemical, small-molecule microarray, fluorescence 635/667 (AID 1075); details: NRG1 binding, 635 nm fluorescence, higher = more signal;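 note: score combines 667 nm spot fluorescence with signal to noise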
[7] = test system: Neuregulin-1 EGF-like domain; test: binders of neuregulin-1 EGF-like domain, primary screen, biochemical, small-molecule microarray, 635 nm fluorescence (AID 1081); details: small-molecule microarray binding, higher = more signal;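 note: binding of the protein to compounds printed on small-molecule microarray slides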
[8] = FRG1 promoter luciferase signal modulators, primary screen, FRG1 inhibition for FSHD, cell-based, C2C12 myotubes, firefly/Renilla luciferase, luminescence (AID 1084); details: higher = more signal, called active from +8 up or from −8 down
[9] = binders of probe aFST on microarray, primary screen, stem cell growth factor project, biochemical, small-molecule microarray, fluorescence 635/667 (AID 1086); details: higher = more signal;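 note: score merges 667 nm fluorescence with signal-to-noise of each printed compound spot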
[10] = binders of probe aHhip on microarray, primary screen, stem cell growth factor project, biochemical, small-molecule microarray, fluorescence 635/667 (AID 1087); details: higher = more signal;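 note: score merges spot fluorescence at 667nm with spot signal to noise ratio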

Sequence of Pro-neuregulin-1, membrane-bound isoform (Homo sapiens) (Q02297 whole entry, looked up, the tested form may be a part, canonical isoform): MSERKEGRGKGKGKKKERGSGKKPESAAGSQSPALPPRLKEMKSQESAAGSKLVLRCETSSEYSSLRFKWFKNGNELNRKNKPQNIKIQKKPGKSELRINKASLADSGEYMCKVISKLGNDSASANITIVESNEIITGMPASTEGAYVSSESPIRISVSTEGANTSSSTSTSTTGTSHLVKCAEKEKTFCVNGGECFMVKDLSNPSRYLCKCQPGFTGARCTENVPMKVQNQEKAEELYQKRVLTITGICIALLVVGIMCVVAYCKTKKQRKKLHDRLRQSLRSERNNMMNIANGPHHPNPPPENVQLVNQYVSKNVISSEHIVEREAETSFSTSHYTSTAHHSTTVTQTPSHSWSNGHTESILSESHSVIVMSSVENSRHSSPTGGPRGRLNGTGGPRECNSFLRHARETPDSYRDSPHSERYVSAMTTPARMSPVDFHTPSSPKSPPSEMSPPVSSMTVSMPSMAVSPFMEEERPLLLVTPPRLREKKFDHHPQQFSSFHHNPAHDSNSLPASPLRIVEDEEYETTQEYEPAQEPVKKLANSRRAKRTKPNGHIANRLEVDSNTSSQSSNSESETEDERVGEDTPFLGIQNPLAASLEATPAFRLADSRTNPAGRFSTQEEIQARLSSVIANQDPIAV
Sequence of Neurogenic locus notch homolog protein 2 (Homo sapiens) (Q04721 whole entry, looked up, canonical isoform): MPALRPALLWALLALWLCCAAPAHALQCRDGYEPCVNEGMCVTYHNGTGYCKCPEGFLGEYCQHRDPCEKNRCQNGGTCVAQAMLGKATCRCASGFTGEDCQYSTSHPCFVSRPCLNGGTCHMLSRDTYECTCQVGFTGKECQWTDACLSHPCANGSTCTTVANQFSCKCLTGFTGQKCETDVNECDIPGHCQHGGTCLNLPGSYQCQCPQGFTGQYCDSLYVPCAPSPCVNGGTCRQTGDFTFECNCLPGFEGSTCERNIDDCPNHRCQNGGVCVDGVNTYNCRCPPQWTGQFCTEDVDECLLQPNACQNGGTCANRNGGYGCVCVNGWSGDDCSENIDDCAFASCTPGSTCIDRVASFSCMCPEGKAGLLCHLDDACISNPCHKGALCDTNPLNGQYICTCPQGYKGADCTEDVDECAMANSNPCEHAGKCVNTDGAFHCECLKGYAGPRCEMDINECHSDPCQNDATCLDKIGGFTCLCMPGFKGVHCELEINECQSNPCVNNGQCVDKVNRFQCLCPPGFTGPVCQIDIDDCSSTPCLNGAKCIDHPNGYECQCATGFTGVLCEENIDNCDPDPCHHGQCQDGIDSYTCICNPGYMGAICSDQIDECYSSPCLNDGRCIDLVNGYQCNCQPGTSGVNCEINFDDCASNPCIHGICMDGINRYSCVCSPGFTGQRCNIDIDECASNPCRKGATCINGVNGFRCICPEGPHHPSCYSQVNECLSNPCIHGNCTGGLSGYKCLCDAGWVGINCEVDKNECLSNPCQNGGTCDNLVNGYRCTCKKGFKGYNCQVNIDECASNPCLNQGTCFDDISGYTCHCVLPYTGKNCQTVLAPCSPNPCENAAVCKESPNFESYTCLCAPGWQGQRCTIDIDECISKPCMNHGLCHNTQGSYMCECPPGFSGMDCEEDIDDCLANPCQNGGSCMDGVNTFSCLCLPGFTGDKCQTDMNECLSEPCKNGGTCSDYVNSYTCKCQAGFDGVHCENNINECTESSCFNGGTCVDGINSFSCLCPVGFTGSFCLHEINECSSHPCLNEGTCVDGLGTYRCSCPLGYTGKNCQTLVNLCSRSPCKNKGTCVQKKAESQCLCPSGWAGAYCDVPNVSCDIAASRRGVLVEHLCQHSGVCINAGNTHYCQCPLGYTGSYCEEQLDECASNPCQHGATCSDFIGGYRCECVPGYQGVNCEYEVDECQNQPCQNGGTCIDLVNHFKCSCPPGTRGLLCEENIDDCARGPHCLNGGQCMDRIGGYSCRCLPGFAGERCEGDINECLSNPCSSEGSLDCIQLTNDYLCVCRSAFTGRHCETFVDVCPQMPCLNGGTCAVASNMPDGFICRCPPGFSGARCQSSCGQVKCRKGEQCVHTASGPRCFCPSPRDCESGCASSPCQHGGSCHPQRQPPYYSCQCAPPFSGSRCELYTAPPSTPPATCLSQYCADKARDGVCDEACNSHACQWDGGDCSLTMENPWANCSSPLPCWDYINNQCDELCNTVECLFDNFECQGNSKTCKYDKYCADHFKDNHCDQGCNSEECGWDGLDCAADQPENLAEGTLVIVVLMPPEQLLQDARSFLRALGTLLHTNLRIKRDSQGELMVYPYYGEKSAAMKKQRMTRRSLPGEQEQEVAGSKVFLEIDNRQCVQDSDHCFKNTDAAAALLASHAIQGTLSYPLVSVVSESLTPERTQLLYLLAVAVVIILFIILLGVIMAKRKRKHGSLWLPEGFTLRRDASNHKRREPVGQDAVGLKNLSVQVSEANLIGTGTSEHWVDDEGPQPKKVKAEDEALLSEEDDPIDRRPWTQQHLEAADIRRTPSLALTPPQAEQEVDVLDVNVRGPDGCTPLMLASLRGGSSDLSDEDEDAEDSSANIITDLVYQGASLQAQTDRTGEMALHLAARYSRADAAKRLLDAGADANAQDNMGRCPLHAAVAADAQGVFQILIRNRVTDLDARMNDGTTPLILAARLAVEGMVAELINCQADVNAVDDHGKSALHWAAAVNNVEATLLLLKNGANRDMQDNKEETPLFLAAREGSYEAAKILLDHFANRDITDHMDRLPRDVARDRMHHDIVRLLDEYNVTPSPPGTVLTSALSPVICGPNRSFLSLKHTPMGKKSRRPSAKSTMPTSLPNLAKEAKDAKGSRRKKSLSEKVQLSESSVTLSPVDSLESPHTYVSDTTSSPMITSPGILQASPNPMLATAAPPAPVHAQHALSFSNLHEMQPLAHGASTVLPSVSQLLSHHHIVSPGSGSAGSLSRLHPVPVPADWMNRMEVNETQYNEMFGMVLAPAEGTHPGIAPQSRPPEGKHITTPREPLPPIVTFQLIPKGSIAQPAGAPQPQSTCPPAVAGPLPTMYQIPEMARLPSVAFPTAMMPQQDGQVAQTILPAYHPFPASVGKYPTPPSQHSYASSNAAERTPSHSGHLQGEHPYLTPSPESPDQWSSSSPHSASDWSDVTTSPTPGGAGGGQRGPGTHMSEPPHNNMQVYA

Row | Structure (SMILES) | composite z-score [1] | composite z-score [2] | composite z-score [3] | composite z-score [4] | composite z-score [5] | composite z-score [6] | composite z-score [7] | z-score [8] | composite z-score [9] | composite z-score [10]
1 | CCCN1C(=O)[C@@]2(CCS(=O)(=O)c3ccccc3)N=C(c3ccc(OCCCO)cc3)O[C@H]2c2ccccc21 | 0.309 | 0.437 | 0.0127 | 0.136 | 0.728 | 1.72 | 1.36 | -3.15 (inactive) | 0.328 | 0.0722
2 | CO[C@H]1COC(=O)[C@@H](C)NC(=O)CC=C[C@@H](C)[C@H](OC)COC(=O)CC=C[C@@H]1C | -0.691 | 1.95 | -0.229 | -0.895 | -1.41 | -0.615 | 0.479 | -1.32 (inactive) | -0.0849 | 0.0596
3 | C=C(C)[C@@H]1CC=C(C(O)C2C=CC3C(=O)NC(=O)C3N2Nc2ccccn2)CC1 (stereo not given in full) | 0.541 | 1.27 | 0.0127 | 1.07 | 1.61 | 1.36 | 1.35 | 1.65 (inactive) | 1.5 | 0.0524
4 | O=C1O[C@@H](c2ccccc2)[C@@H](c2ccccc2)N2[C@@H](c3ccc(OCCO)cc3)[C@]3(C(=O)Nc4ccc(C#CCCO)cc43)[C@@H](C(=O)N3CCN(c4ncccn4)CC3)[C@H]12 | -0.375 | 0.388 | 0.0364 | 0.617 | 0.731 | 1.2 | 1.2 | 0.126 (inactive) | 0.488 | -0.171
5 | COc1ccc([Si](C)(C)[C@@H]2[C@@H](CCO)O[C@]3(C(=O)N(Cc4ccccc4)c4ccccc43)[C@H]2C)cc1 | -0.377 | 0.274 | -0.0692 | 0.351 | 0.216 | -0.01 | 0.501 | 0.377 (inactive) | -0.0439 | -0.0994
6 | COC(=O)C1=CC(c2ccc(CO)cc2)=CC(C2CC2)N(Cc2sc3ccccc3c2Cl)C=C1C(=O)OC (stereo not given) | 0.541 | 1.99 | 0.0083 | 0.88 | 1.26 | 1.68 | 1.33 | -2.15 (inactive) | 1.32 | 0.065
7 | Cc1ccc([C@@H]2CC=C(C(=O)O)[C@H](c3ccccc3)N2S(=O)(=O)c2ccc(C)cc2)cc1 | 0.65 | 0.436 | 0.358 | 1.02 | 1.49 | 1.82 | 1.35 | -3.57 (inactive) | 0.549 | 0.0623
8 | Cc1ccc(S[C@]2(C(=O)NCCCN(C)C)CC(=O)N(Cc3ccccc3)[C@@H]2c2ccc(CO)cc2I)cc1 | 1.04 | -1.08 | -0.0785 | -0.244 | -0.189 | 1.39 | 0.727 | -0.463 (inactive) | 1.04 | -0.427
9 | COc1cc([C@@H]2N[C@H](C(=O)O)Cc3c2[nH]c2ccccc32)cc(OC)c1OC | -0.534 | 0.55 | -0.0806 | 0.28 | 0.507 | 0.0318 | -0.205 | -0.643 (inactive) | -0.134 | 0.338
10 | CCOC(=O)C[C@H]1[C@H](OC(=O)c2cc3ccccc3oc2=O)[C@@H](NC(=O)C2CCCCC2)c2cc(OCCCO)ccc2N1C(=O)c1ccc2ccccc2n1 | -0.662 | 0.0931 | -0.179 | 0.414 | 0.432 | 0.295 | 0.675 | -0.541 (inactive) | 0.33 | -0.0645
11 | CC(C)(C)OC(=O)CC[C@]1(C(=O)N2CCCCC2)N=C(c2ccc(OCCCO)cc2)O[C@H]1c1ccccc1 | -0.187 | 1.67 | 0.136 | 1.07 | 1.55 | 1.53 | 1.27 | -4.25 (inactive) | 0.772 | -0.299
12 | Cc1ccc(S[C@]2(C(=O)NC(C)C)CC(=O)N(C3Cc4ccccc4C3)[C@@H]2c2ccc(CO)cc2)cc1 | -0.796 | 0.172 | -0.148 | 0.301 | -0.586 | 1.42 | 0.62 | -2.74 (inactive) | -0.554 | -0.292
13 | O=C(O)[C@@H]1Cc2c([nH]c3ccccc23)[C@@H](c2ccccc2)N1 | -0.675 | -0.15 | -0.109 | 0.35 | 0.464 | 0.144 | 0.125 | -0.608 (inactive) | 0.084 | -0.0522
14 | C[C@@H]1C=CCC(=O)OC[C@H]2O[C@@H](C=C[C@@H]2O)[C@H](C)C=CCC(=O)OC[C@H]2O[C@H]1C=C[C@@H]2O | -0.663 | 0.919 | -0.113 | 0.526 | 0.16 | -0.0241 | 0.567 | -0.274 (inactive) | 0.0915 | 0.346
15 | C=CCC(OC(C)=O)[C@@H]1[C@@H](N(Cc2ccc(-c3cccc(C(F)(F)F)c3)o2)C(=O)Cc2ccc(F)cc2)c2cc(OCCCO)ccc2N1C(=O)c1ccc(-c2ccccc2)cc1 (stereo not given in full) | 0.142 | -0.0983 | -0.129 | -0.556 | -0.606 | -0.0704 | -0.387 | -0.245 (inactive) | 0.0417 | -0.236
16 | N#Cc1ccc(NN2C(C(O)CCc3ccccc3)C=CC3C(=O)N(c4ccccc4)C(=O)C32)cc1 (stereo not given) | 0.681 | 0.936 | 0.078 | -0.0011 | 1.62 | 1.17 | 1 | -1.22 (inactive) | 1.02 | -0.177
17 | CCN1C(C)=C(C(=O)OC)[C@@H](c2ccccc2)N2C(=O)[C@@]3(C(=O)OC)O[C@@]12[C@@H]1C(=O)CCC[C@@H]13 | -0.65 | 0.33 | -0.178 | 0.234 | -0.334 | -0.307 | 0.545 | -0.765 (inactive) | -0.183 | 0.351
18 | C=CC[C@]1(C(=O)OC)N=C(c2ccc(OCCCO)cc2)O[C@H]1c1ccccc1CN=[N+]=[N-] | 2.1 | 0.164 | -0.0004 | -0.564 | -0.543 | 0.391 | 0.863 | -1.55 (inactive) | 0.629 | -0.0994
19 | CSCC[C@@H]1NC(=O)CC=C[C@@H](C)COC(=O)[C@H](CCSC)NC(=O)CC=C[C@@H](C)COC1=O | -0.678 | 1.31 | -0.127 | 0.0086 | -0.121 | -0.283 | -0.26 | -0.889 (inactive) | -0.15 | 0.0578
20 | C[C@@H]1NC(=O)CC=C[C@@H](C)[C@@H]2C=C[C@H](O)[C@@H](COC(=O)[C@H](C)NC(=O)CC=C[C@@H](C)[C@@H]3C=C[C@H](O)[C@@H](COC1=O)O3)O2 | -0.703 | 0.0339 | -0.0511 | 0.216 | 0.0211 | -0.428 | -0.247 | 0.587 (inactive) | 0.229 | -0.0994
21 | Cc1ccc(N2C(=O)c3ccccc3[C@@H](C(=O)NCc3ccccc3)[C@@H]2c2ccc(CO)cc2)nc1 | 0.462 | 0.205 | -0.128 | -0.741 | -0.272 | -0.161 | 0.908 | -0.702 (inactive) | 0.174 | 0.0807
22 | CCCC[C@@H]1C[C@H]1[C@@H](NC(=O)c1ccccc1)c1ccccc1C(F)(F)F | 0.135 | 0.281 | 0.149 | 0.189 | 1.13 | 1.97 | 0.828 | 0.822 (inactive) | 0.819 | -0.189
23 | COc1ccc(C(O)C2C=CC3C(=O)N(C)C(=O)C3N2N2CCCCC2)cc1OCc1ccccc1 (stereo not given) | 0.556 | -0.599 | -0.0135 | 0.49 | 1.57 | 1.52 | 1.27 | 0.451 (inactive) | 0.994 | 0.232
24 | COCCOC(=O)N1C(=O)[C@@]2(c3cc(C#CC4=CCCCC4)ccc31)[C@H](c1ccc(O)cc1)N1[C@H](c3ccccc3)[C@H](c3ccccc3)OC(=O)[C@H]1[C@@H]2C(=O)N1CCCCCCC1 | 2.57 | -0.264 | -0.06 | 0.0509 | 0.521 | 0.292 | 0.359 | 0.0812 (inactive) | 0.547 | 0.294
25 | [N-]=[N+]=NCc1ccccc1C[C@@]1(C(=O)O)N=C(c2ccc(OCCCO)cc2)O[C@@H]1c1ccccc1N=[N+]=[N-] | 0.168 | -0.259 | -0.0242 | 0.377 | 1.55 | 1.66 | 1.22 | -1.6 (inactive) | 0.521 | -0.0994
26 | C=CC[C@]1(C(=O)NCC(O)CO)N=C(c2ccc(OCCCO)cc2)O[C@H]1c1ccccc1 (stereo not given in full) | 1.28 | -0.012 | -0.118 | -0.843 | -0.502 | 2.14 | 1.25 | -1.1 (inactive) | -0.0064 | -0.124
27 | O=C1c2ccccc2[C@](Cc2ccccc2I)(C(=O)O)[C@H](c2ccc(CO)cc2)N1C1CCCCC1 | 0.007 | 0.297 | 0.0545 | 1.06 | 1.56 | 1.22 | 1.32 | 0.287 (inactive) | 0.892 | 0.011
28 | C=CCC(OC(C)=O)[C@@H]1[C@@H](N(Cc2cc3ccccc3o2)C(=O)c2ccc(C)cc2)c2cc(OCCCO)ccc2N1C(=O)c1ccc2ccccc2n1 (stereo not given in full) | 0.216 | 0.189 | -0.187 | 0.394 | 0.191 | -0.019 | -0.323 | -0.508 (inactive) | 0.113 | 0.107
